Records with an inconclusive call do not appear. Calls of active or inactive are those of the source. Unless noted, calls come from the whole dose curve; as a rule, active = well fitted curve in the direction sought with a large enough effect; inconclusive = small, poorly fitted or top-dose-only effect, or another doubt; inactive = no such curve, though single readings can be large; an effect the other way counts as inactive or inconclusive.
Legend:
[1] = Cellular Toxicity (caspase-3) HepG2 (AID 654);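 note: cells exposed to compound for 16 hours before reading; 0% = DMSO alone and 100% = caspase signal from 100 µM tamoxifen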
Summary of the method: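 HepG2 cells (1500/well) in complete medium were treated with compounds for 16 hr at 37 °C. Caspase-3/7 activity was then read as luminescence from peptide-aminoluciferin cleavage. AC50 came from Hill fits, normalized to DMSO and 100 uM tamoxifen.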

[2] = Cellular Toxicity (caspase-3) Jurkat (AID 655); details: Jurkat caspase-3 activation, luminescence; caspase-3 activation: at 92.2 µM (top of the series), DMSO = 0%, tamoxifen = 100%;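 note: cells exposed to compound for 16 h at 37 °C before reading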
Summary of the method: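 Jurkat cells (5000/well) in complete medium exposed 16 h at 37 C; caspase-3/7 activity read by Caspase-Glo luminescence after 20 min at room temperature. Normalized to DMSO and 100 uM tamoxifen; AC50 from Hill fits.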

[3] = Cellular Toxicity (caspase-3) HUV-EC-C (AID 656)
Summary of the method: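 HUV-EC-C cells (1000/well) in complete medium, compound-treated 16 h at 37 °C; caspase-3/7 activity read by Caspase-Glo 3/7 luminescence. Normalized to DMSO (basal) and 100 uM tamoxifen (100%); AC50 from Hill-equation concentration-response fits.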

[4] = Cellular Toxicity (caspase-3) SHSY5Y (AID 657)
Summary of the method: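 SH-SY5Y human neuroblastoma cells, 1500/well, exposed to compound for 16 hours at 37 °C in complete medium. Caspase-3/7 activity read by Caspase-Glo luminescence after 1 hr at room temperature, normalized to DMSO and 10 uM staurosporine; AC50 from Hill fit.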

[5] = Cellular Toxicity (caspase-3) BJ (AID 658);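 note: 0% = DMSO basal and 100% = 10 µM staurosporine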
Summary of the method: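 Readout: Caspase-Glo 3/7 luminescence increase in BJ cells after 16 hr treatment at 37 °C. Staurosporine and tamoxifen served as positive controls; AC50 values came from Hill modelling of data normalized to DMSO and 10 uM staurosporine.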

[6] = Cellular Toxicity (caspase-3) MRC-5 (AID 659);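 note: 0% = DMSO basal and 100% = 10 µM staurosporine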
Summary of the method: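 Concentration-dependent caspase 3/7 activation is measured in human normal lung fibroblasts (MRC-5) following 16-hour treatment. AC50 values come from standard Hill-equation modeling of luminescence normalized to DMSO and 10 uM staurosporine.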

[7] = Cellular Toxicity (caspase-3) Mesangial (AID 660);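 note: cells exposed to compound for 16 h before the caspase read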
Summary of the method: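 Human renal glomerular mesangial cells (1000/well) were treated with compounds for 16 h at 37 °C in complete medium, then caspase 3/7 activity was read by Caspase-Glo luminescence. Data were normalized to DMSO and 100 uM tamoxifen; AC50 from Hill fits.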

[8] = Cellular Toxicity (caspase-3) SK-N-SH (AID 661);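 note: 0% = DMSO basal and 100% = 10 µM staurosporine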
Summary of the method: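 SK-N-SH human neuroblastoma cells (1500/well) were treated with compounds for 16 hr at 37 °C in complete medium; caspase 3/7 activity was read by Caspase-Glo luminescence. AC50 came from Hill fits of data normalized to DMSO and 10 uM staurosporine.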

[9] = Cellular Toxicity (caspase-3) H-4-II-E (AID 663); details: H-4-II-E rat hepatoma, scaled: DMSO 0%, 100 µM tamoxifen 100%; at 92.2 µM (top of the series);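 note: cells exposed to compound for 16 hr before readout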
Summary of the method: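 Apoptosis induction is scored as increased luminescence from caspase 3/7 substrate cleavage in rat hepatoma H-4-II-E cells exposed to compound for 16 hr. Activity is scaled between DMSO and 100 uM tamoxifen.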

[10] = Cellular Toxicity (caspase-3) Hek293 (AID 664);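 note: cells exposed to compound for 16 h at 37 °C before readout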
Summary of the method: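 HEK293 cells were exposed to compounds in complete medium for 16 hr at 37 °C, then caspase-3/7 activity was read by Caspase-Glo 3/7 luminescence after 20 min at room temperature. Data normalized to DMSO and 100 uM tamoxifen; AC50 from Hill fits.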

[11] = Cellular Toxicity (caspase-3) NIH 3T3 (AID 666);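 note: caspase signal read after 16 h compound exposure; 0% = DMSO basal and 100% = 100 µM tamoxifen stimulation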
Summary of the method: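 Mouse NIH 3T3 fibroblasts (1000 cells/well) were treated with compound for 16 hr at 37°C in complete medium; caspase-3/7 activity was read by Caspase-Glo luminescence. Normalized to DMSO and 100 uM tamoxifen; AC50 from Hill fits.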

[12] = Cellular Toxicity (caspase-3) Renal Proximal Tubule (AID 667);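 note: cells exposed to compound for 16 hours at 37 °C before detection; 0% = DMSO basal and 100% = 10 µM staurosporine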
Summary of the method: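 Freshly isolated primary rat kidney proximal tubule cells, 1000/well, treated 16 hr at 37 °C, then Caspase-Glo 3/7 luminescence after 1 hr. Normalized to DMSO and 10 uM staurosporine; AC50 from Hill fit.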

[13] = target: Guanine nucleotide-binding protein G(i) subunit alpha-1 (Homo sapiens) (UniProt P63096); test: qHTS Assay for Inhibitors of RGS12 GoLoco Motif Activity (Green Fluorophore) (AID 879);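 note: 0% = labeled peptide with Gαi1 and full inhibition = labeled peptide alone without protein; negative values mean loss of peptide binding seen as reduced polarization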
Sequence of Guanine nucleotide-binding protein G(i) subunit alpha-1 (Homo sapiens) (P63096 whole entry, looked up): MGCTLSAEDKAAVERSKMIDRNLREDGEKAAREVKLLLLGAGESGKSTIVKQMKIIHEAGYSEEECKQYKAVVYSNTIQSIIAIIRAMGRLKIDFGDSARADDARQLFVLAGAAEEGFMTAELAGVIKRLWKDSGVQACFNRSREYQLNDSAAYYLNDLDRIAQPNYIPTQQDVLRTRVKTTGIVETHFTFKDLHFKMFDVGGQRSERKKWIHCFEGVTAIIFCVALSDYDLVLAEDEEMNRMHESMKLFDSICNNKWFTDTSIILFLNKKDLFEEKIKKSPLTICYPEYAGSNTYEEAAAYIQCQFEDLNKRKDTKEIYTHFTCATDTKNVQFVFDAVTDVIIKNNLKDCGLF
Summary of the method: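 Fluorescence polarization assay: 50 nM Gαi1 with 10 nM FITC-labeled RGS12 GoLoco peptide in 10 mM Tris pH 7.5, 150 mM NaCl, 0.1 mM GDP, 0.05% NP40, 10 min at room temperature with compound.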

[14] = target: Cytochrome P450 2C9 (Homo sapiens) (UniProt P11712); test: qHTS Assay for Inhibitors and Substrates of Cytochrome P450 2C9 (AID 883); note: % is set by controls: 0 for no effect and ±100 for the full control effect; nearly all actives have a fitted effect of over 60% in size
Sequence of Cytochrome P450 2C9 (Homo sapiens) (P11712 whole entry, looked up): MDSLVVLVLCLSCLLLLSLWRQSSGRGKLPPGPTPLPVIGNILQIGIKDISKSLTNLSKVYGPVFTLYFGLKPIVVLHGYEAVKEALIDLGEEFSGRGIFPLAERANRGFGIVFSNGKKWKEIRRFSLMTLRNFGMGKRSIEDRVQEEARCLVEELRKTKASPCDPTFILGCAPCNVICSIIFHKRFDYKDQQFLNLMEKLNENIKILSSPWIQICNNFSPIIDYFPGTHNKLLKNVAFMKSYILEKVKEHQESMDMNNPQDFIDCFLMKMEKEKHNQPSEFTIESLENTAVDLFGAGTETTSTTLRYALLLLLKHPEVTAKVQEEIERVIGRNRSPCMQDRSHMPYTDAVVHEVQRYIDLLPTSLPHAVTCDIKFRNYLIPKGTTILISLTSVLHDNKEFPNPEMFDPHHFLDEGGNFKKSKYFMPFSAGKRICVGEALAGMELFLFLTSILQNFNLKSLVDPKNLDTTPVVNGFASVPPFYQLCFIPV
Summary of the method: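 Turnover of Luciferin-H (100uM, KM) by 10nM human CYP2C9 was measured over 60 min at 37C with NADPH regeneration; inhibitors and some substrates reduce luminescence. Data normalized to sulphaphenazole 57uM.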

[15] = target: Cytochrome P450 3A4 (Homo sapiens) (UniProt P08684); test: qHTS Assay for Inhibitors and Substrates of Cytochrome P450 3A4 (AID 884); note: % is set by controls: 0 for no effect and ±100 for the full control effect; nearly all actives have a fitted effect of over 50% in size
Sequence of Cytochrome P450 3A4 (Homo sapiens) (P08684 whole entry, looked up): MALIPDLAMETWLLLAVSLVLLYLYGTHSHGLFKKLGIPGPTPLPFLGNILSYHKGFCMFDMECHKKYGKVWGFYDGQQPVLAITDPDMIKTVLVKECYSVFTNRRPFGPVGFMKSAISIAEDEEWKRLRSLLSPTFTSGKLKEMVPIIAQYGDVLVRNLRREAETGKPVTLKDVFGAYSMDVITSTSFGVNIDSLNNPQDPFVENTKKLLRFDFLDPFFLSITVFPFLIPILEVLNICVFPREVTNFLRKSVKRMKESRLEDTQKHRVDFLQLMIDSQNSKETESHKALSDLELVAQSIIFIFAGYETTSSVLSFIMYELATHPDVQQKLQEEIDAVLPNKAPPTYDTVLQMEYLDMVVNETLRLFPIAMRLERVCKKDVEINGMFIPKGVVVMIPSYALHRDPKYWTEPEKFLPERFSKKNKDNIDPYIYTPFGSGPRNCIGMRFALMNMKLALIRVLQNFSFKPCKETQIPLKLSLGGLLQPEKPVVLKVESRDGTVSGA
Summary of the method: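 20 nM human CYP3A4 with 25 uM Luciferin-PPXE (at KM) in 200 mM KPO4, preincubated 10 min with compound; NADPH regeneration started a 60 min RT reaction. Luciferin detected by luminescence, normalized to 57 uM ketoconazole as full inhibition.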

[16] = Confirmation and Secondary Assay for Modulators of Hemoglobin Beta Chain Splicing at IVS2 654 locus (AID 910);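 note: HeLa cells stably carrying EGFP split by mutant beta-globin IVS2-654 intron; per-well total GFP intensity by laser scanning cytometry after 2-day treatment; % of control where 0% means no effect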
Summary of the method: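 Readout: per-well total peak green fluorescence (488 nm ex, 500–520 nm em) from objects 5–250 µm, reflecting correct splicing of an EGFP-654 reporter. Compounds were applied for 2 days at 37 °C to overnight-plated HeLa EGFP-654 cells; controls were DMSO and 500 nM IVS2-654 PNA.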

[17] = qHTS Assay for Identification of Small Molecule Antagonists for NFkB Signaling Pathway (AID 895; active = well fitted inhibition curve with a large enough effect in the signal ratio, with a control signal flat, not every such curve was filed as active; the % refers to the signal ratio; note: % is set by controls: 0 for no effect and ±100 for the full control effect)
Summary of the method: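 Beta-lactamase reporter read-out (460 and 530 nm emission ratio, 405 nm excitation, 2 hrs substrate loading RT) after 5 hr stimulation with 10 pM TNF alpha in compound-treated NFkB-bla ME-180 cells in low-serum medium.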

[18] = target: Cytochrome P450 3A4 (Homo sapiens) (UniProt P08684); test: qHTS Assay for Activators of Cytochrome P450 3A4 (AID 885); note: nearly all actives have a fitted effect of over 65% in size
Summary of the method: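 Steps: enzyme/substrate mix dispensed; compound added, 10 min RT; NADPH regeneration solution added, 60 min RT; luciferin detection buffer stops reaction; 20 min later luminescence measured.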

Oc1ccc(Cl)cc1Cc1ccccc1
inactive: Potency [1] | caspase-3 activation [2] 18.5% | outcome [3] | Potency [4] | outcome [5] | outcome [6] | outcome [7] | outcome [8] | caspase-3 activation [9] 2.16% | outcome [10] | outcome [11] | outcome [12]

O=c1[nH]c2ccccc2n1C1CCN(CCCC(c2ccc(F)cc2)c2ccc(F)cc2)CC1
inactive: outcome [13] | Potency [14] | Potency [15] | outcome [16]

CCn1cc(C(=O)O)c(=O)c2ccc(C)nc21
inactive: outcome [13]

CC(=O)[C@H]1CC[C@H]2[C@@H]3CC[C@H]4C[C@H](O)CC[C@]4(C)[C@H]3C(=O)C[C@]12C
inactive: outcome [13]

CCCN1CCC[C@@H]2Cc3[nH]ncc3C[C@H]21
inactive: outcome [13] | Potency [15] | Potency [17]

Nc1ccncc1
inactive: outcome [13] | outcome [16]

N[C@@H]1C[C@H]1c1ccccc1
inactive: outcome [13] | Potency [17]

CCCC(C)(COC(N)=O)COC(=O)NC(C)C (stereo not drawn)
inactive: Potency [1] | caspase-3 activation [2] 1.39% | outcome [3] | Potency [4] | outcome [5] | outcome [6] | outcome [7] | outcome [8] | caspase-3 activation [9] 0.766% | outcome [10] | outcome [11] | outcome [12] | outcome [13] | outcome [18] | outcome [16]

OCCOc1ccccc1
inactive: Potency [1] | caspase-3 activation [2] -1.54% | outcome [3] | Potency [4] | outcome [5] | outcome [6] | outcome [7] | outcome [8] | caspase-3 activation [9] -1.74% | outcome [10] | outcome [11] | outcome [12] | Potency [15]
